Measurements reported in PubChem BioAssay (NCI).
Compounds without any hit were thinned out: in the full panel of roughly 83,000, 20% have a hit.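 Cell lines were cultured in 96-well plates, exposed to a single compound concentration, and assessed for percent growth 48 hours later.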 Values without a mark were called inactive. Activity calls are given as the source filed them. Rule for the calls: active = growth percent below 10; inactive = the rest.

Tests used:
Assay in all cases: NCI-60 one-dose screen, 48 h (100 = growth as untreated, 0 = no growth, -100 = all killed)
Conditions in all cases: 10 µM unless noted
NCI-H23 lung = tested on: NCI-H23 lung
NCI-H226 lung = tested on: NCI-H226 lung
NCI-H322M lung = tested on: NCI-H322M lung
HOP-62 NSCLC = tested on: HOP-62 NSCLC
NCI-H460 lung = tested on: NCI-H460 lung
NCI-H522 lung = tested on: NCI-H522 lung
A549/ATCC NSCLC = tested on: A549/ATCC NSCLC
786-0 renal = tested on: 786-0 renal
COLO 205 colon = tested on: COLO 205 colon
DU-145 prostate = tested on: DU-145 prostate
K-562 leukemia = tested on: K-562 leukemia
MALME-3M melanoma = tested on: MALME-3M melanoma
MDA-MB-231 breast = tested on: MDA-MB-231 breast
SF-268 CNS = tested on: SF-268 CNS
SF-295 CNS = tested on: SF-295 CNS
SF-539 CNS = tested on: SF-539 CNS
UACC-257 melanoma = tested on: UACC-257 melanoma
RXF 393 renal = tested on: RXF 393 renal
M14 melanoma = tested on: M14 melanoma

Structure (SMILES) | growth (NCI-H23 lung) | growth (NCI-H226 lung) | growth (NCI-H322M lung) | growth (HOP-62 NSCLC) | growth (NCI-H460 lung) | growth (NCI-H522 lung) | growth (A549/ATCC NSCLC) | growth (786-0 renal) | growth (COLO 205 colon) | growth (DU-145 prostate) | growth (K-562 leukemia) | growth (MALME-3M melanoma) | growth (MDA-MB-231 breast) | growth (SF-268 CNS) | growth (SF-295 CNS) | growth (SF-539 CNS) | growth (UACC-257 melanoma) | growth (RXF 393 renal) | growth (M14 melanoma)
O=C(CSc1nc2ccccc2c(=O)n1-c1ccc(Cl)cc1)N/N=C/c1ccc(N2CCCCC2)cc1 | 65.9% | 38.2% | 77% | 18.4% | 9.74% (active) | 88.1% | 49.4% | 7.2% (active) | 82.1% | 29.1% | 73.6% | 64.2% | 72% | 34.7% | 76.4% | 41.3% | 97.1% | – | –
CN1CCN(c2nc(-c3csc(-c4ccccc4)n3)cc3ccccc23)CC1 | 66.7% | 97.7% | 72.9% | 70.2% | -26.1% (active) | 37.1% | 53.8% | 46.4% | -84.4% (active) | 30.8% | -35.1% (active) | 49% | 38.4% | 53% | 74.7% | 57.5% | 46.6% | -4.62% (active) | -70.8% (active)
N#Cc1ccccc1Cn1c2nc(=N)c3ccccc3c-2nc2ccccc21 | 52.4% | 61.3% | 66% | 62.2% | 22.1% | 59.7% | 44.3% | 80.3% | 3.63% (active) | 60.3% | – | – | 41.8% | 74.3% | 52% | 82.6% | 41.8% | 54.3% | 70%
COc1ccc(C2CC(c3cccc(Nc4nc(Cl)nc5cc(OC)c(OC)cc45)c3)=Nc3c(N)nc(N)nc3N2)cc1 (stereo not drawn) | 81.6% | 84.8% | 91.5% | 53.4% | 61.9% | 78.6% | 82.3% | 71.4% | 96.4% | 88.8% | 4.51% (active) | – | 87% | 86.5% | 60.1% | 91.9% | 106% | 76.3% | 93.5%
CC(C)(C)c1ccc(C(=O)Nc2sc3c(c2C(N)=O)CC/C(=N\O)C3)cc1 | 7.05% (active) | 17.5% | 56.9% | 51.9% | 4.25% (active) | -2.43% (active) | 24.1% | 27.5% | 4.38% (active) | 42.2% | 7.83% (active) | – | 14.1% | 32% | 16.8% | 21.6% | 5.76% (active) | -14.3% (active) | 25%
COc1ccccc1-n1cc(C#N)c(N)c1C(=O)c1ccc(C)cc1 | 89.4% | 98.4% | 90.8% | 77.7% | 101% | 64% | 89.8% | 94.8% | 95.6% | 99.2% | 28.4% | – | 90.9% | 90.6% | 74.1% | 97% | 78.3% | 76.6% | 59.8%
CCN1CCN(C(=O)[C@]23CCC(C)(C)C[C@H]2C2=CC[C@@H]4[C@@]5(C)Cc6c([nH]c7ccccc67)C(C)(C)[C@@H]5CC[C@@]4(C)[C@]2(C)CC3)CC1 | 87.7% | 84.4% | 89.1% | 110% | 76.5% | 90.5% | 59.7% | 94.2% | 102% | 83.3% | – | – | 74.1% | 90.1% | 91.9% | 94% | 88.2% | 75.9% | 84.5%
NC(N)=Nc1ccc(Oc2cccc(Nc3ccc(Cl)cc3)c2)cn1 | 29.1% | 29.6% | -3.11% (active) | -21.3% (active) | -72.6% (active) | -30.1% (active) | 24.8% | 35.4% | -64.4% (active) | -18.1% (active) | -68.5% (active) | – | 10.7% | 41.3% | -75.1% (active) | 73.3% | 28.4% | 1.19% (active) | 42.2%
COc1cc2nc(Cl)nc(Nc3cccc(C4=Nc5c(N)nc(N)nc5NC(c5ccc(Cl)cc5)C4)c3)c2cc1OC (stereo not drawn) | 87.8% | 90.4% | 86.3% | 18% | 2.91% (active) | 34.6% | 37.2% | -52.1% (active) | 21.5% | 87.7% | -22% (active) | – | 72.9% | 84.2% | -23.9% (active) | 89.3% | 87.3% | 73.6% | 52.2%
O=C(CN1CCN(c2cc(=O)n(-c3ccccc3)c3ccccc23)CC1)Nc1nc(-c2ccc(Cl)cc2)cs1 | 49.8% | 47.4% | 89.1% | 65.8% | 54.8% | 56.3% | 52.6% | 67.6% | 57.3% | 61.6% | 24.2% | – | 74.7% | 54.5% | 62.6% | 76.1% | 28% | 67% | 55.1%
C[C@@H]1C[C@H]2C(=O)O[C@@H](C)C(NC(=O)[C@H](Cc3cc(F)cc(F)c3)NC(=O)Nc3ccc(Cl)cc3F)C(=O)N3CCC[C@H]3C(=O)N3CCCC[C@H]3C(=O)N[C@@H](CO)C(=O)N2C1 (stereo partly drawn) | 37.9% | -4.63% (active) | 48.6% | 33.4% | 14.5% | 19.4% | 26.2% | 42.2% | – | 26.2% | 23.6% | 46.3% | 35.2% | 31.7% | 20% | 36.2% | 15.8% | -10.3% (active) | 20.7%
NC(N)=Nc1ccc(Oc2cccc(Nc3ccc(Br)c(C(F)(F)F)c3)c2)cc1 | 13.8% | 39.2% | 44.8% | -37.1% (active) | -66.9% (active) | 15% | 33.7% | 32.7% | -31.2% (active) | 22.8% | -11.1% (active) | – | -7.69% (active) | 25.3% | -65.3% (active) | 54.3% | 0.206% (active) | 40.7% | 8.54% (active)
COc1cc2nc(Cl)nc(Nc3cccc(C4=Nc5c(N)nc(N)nc5NC(c5ccc6c(c5)OCO6)C4)c3)c2cc1OC (stereo not drawn) | 78.7% | 85.3% | 83.4% | 40.7% | 55.5% | 74.1% | 86.1% | 61.8% | 89.1% | 81.4% | 4.53% (active) | – | 79.9% | 75.6% | 37.7% | 86.5% | 105% | 56.1% | 89.7%
Cc1nn(-c2ccccc2)c2ncnc(N/N=C/c3cccc(O)c3)c12 | 61.3% | 80.5% | 73.1% | 44.3% | 15.7% | 25.4% | 57.7% | 66.7% | 57.1% | 67.9% | 13.4% | – | 70.8% | 55.9% | 46.5% | 50.4% | 62.8% | 16.6% | 28.6%
C#C[C@]1(O)CC[C@H]2[C@@H]3CC=C4c5sc(-c6cccc(O)c6)nc5CC[C@]4(C)[C@H]3CC[C@@]21C | -26.8% (active) | -29.4% (active) | -5.55% (active) | -20.8% (active) | -52.9% (active) | 3.14% (active) | -16.2% (active) | -57.6% (active) | -25.3% (active) | 2.17% (active) | -5.49% (active) | – | -40.8% (active) | -15.4% (active) | -64.7% (active) | -68.9% (active) | -42.6% (active) | -68.5% (active) | -41.1% (active)
